The text below walks through data of publication PMC5700166.

Assay in all cases: protein-binding microarray (PBM); PBM: ~300 nM protein, 6 mM HEPES pH 7.8, 80 mM KCl, 0.5 mM EDTA, 0.5 mM EGTA, 6% glycerol, 35 ng/ul poly-dIdC, 1% milk, 1 h, room temperature; Ap Aiptasia and Nv Nematostella (sea anemones) / Co Capsaspora / Aq Amphimedon (sponge) / Dm Drosophila / Hu human; RHD is the Rel homology domain; high values mean tight binding
What all share (settings): dsDNA, one strand shown

Assay [1] concerns the target T1, GST-Ap-NF-kB RHD (Exaiptasia pallida (Aiptasia), UniProt A0A913YAJ5 2-422).
T1 sequence: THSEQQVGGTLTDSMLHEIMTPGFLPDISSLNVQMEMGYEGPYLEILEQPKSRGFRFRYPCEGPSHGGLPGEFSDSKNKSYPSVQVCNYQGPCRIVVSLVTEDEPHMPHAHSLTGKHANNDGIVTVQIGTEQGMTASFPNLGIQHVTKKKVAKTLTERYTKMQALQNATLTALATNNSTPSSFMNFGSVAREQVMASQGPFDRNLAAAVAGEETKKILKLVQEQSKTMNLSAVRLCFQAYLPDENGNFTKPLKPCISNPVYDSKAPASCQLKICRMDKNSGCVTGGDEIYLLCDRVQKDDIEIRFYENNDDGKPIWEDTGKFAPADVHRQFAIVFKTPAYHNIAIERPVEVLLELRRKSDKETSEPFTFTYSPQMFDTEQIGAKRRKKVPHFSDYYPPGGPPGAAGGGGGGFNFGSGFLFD

The target of assay [2] is T2, GST-Nv-NF-kB (Cys allele) (Nematostella vectensis, UniProt E5G601 2-411).
T2 sequence: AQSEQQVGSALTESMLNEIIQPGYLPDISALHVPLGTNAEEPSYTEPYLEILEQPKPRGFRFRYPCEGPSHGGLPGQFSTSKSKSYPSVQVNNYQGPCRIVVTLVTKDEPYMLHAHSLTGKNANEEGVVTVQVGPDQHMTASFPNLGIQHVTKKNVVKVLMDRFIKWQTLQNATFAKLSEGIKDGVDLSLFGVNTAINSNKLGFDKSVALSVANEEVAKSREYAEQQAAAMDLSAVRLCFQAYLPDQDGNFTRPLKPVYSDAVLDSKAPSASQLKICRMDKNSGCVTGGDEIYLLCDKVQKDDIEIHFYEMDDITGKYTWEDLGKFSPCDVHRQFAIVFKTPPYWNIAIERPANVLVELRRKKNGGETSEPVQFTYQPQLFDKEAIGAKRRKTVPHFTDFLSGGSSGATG

The target of assay [3] is T3, GST-Nv-NF-kB (Ser allele) (Nematostella vectensis, UniProt A7UNT2 2-411).
T3 sequence: T2 sequence with Q21R, C66S, S207N, E215Q, V217A, E225K, A268E, D399E

The target in assay [4] is T4, GST-Co-NF-kB (Capsaspora owczarzaki, UniProt F1ARL5 200-546).
T4 sequence: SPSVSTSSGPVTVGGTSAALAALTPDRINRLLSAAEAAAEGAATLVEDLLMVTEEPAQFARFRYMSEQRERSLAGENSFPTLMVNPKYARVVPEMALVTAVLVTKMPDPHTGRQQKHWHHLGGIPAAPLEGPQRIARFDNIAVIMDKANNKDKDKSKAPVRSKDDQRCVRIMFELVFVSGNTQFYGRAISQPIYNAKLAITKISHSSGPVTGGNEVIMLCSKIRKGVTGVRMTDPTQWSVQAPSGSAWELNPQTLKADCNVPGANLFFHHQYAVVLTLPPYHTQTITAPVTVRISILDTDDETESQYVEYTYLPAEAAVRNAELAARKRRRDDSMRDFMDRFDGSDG

The target of assay [5] is T5, GST-Dm-Relish (Drosophila melanogaster, UniProt Q94527 99-473).
T5 sequence: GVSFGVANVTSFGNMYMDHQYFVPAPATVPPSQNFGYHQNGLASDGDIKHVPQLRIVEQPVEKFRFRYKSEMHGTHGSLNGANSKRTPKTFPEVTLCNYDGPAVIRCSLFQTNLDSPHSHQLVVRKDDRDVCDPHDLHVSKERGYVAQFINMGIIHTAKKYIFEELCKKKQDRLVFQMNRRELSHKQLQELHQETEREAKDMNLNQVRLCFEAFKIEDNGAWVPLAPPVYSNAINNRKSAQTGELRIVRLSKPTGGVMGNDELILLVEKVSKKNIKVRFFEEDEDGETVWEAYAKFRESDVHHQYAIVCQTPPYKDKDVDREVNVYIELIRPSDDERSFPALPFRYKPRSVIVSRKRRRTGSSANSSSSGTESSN

Assay [6] concerns the target T6, GST-Aq-NF-kB (Amphimedon queenslandica, UniProt A9Y5G7 2-389).
T6 sequence: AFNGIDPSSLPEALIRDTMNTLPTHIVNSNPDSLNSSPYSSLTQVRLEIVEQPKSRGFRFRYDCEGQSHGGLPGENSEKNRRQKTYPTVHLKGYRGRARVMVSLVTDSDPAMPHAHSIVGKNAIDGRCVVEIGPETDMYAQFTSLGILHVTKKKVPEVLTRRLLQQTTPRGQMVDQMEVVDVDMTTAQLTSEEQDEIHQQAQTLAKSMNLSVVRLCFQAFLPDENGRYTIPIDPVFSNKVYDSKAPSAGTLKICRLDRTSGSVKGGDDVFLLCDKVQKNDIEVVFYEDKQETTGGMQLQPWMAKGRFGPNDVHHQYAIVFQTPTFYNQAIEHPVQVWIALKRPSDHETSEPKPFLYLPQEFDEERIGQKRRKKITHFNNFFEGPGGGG

Assay [7] concerns the target GST-Hu-p50 (Homo sapiens, UniProt P19838 7-356).

Residue numbers refer to the chain shown, from its start.

GST-Hu-p50, sequence (P19838 7-356): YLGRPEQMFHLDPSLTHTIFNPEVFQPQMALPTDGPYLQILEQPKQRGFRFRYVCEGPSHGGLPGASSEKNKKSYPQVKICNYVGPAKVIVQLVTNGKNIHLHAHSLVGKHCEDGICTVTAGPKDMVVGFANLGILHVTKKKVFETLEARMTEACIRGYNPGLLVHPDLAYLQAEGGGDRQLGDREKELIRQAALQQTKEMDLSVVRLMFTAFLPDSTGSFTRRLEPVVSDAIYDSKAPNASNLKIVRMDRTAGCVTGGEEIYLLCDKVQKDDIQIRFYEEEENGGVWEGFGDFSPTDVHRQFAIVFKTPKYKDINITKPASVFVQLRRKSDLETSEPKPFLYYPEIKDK

Regarding “CCGATTAACATCAGGGGACTTTATGATGTTAATCGGGTCTTGATTCGCTTGACGCTGCTG”, the binding signal was 7.86 z-score in assay [1]; 8.29 z-score in assay [2]; 7.92 z-score in assay [3]; 3.64 z-score in assay [4]; 8.18 z-score in assay [5]; 7.13 z-score in assay [6]. The binding signal in assay [7] was 6.72 z-score.
For the sequence “CCGATTAACATCACGGGTATTCCTGATGTTAATCGGGTCTTGATTCGCTTGACGCTGCTG”, the binding signal in assay [1] is 4.85 z-score; in assay [2], 5.05 z-score; in assay [3], 3.76 z-score; in assay [4], 1.3 z-score; in assay [5], 6.78 z-score; in assay [6], 5.48 z-score. In addition, in assay [7], the binding signal is 3.53 z-score.
Turning to “CCGATTAACATCACACTTTCCCCTGATGTTAATCGGGTCTTGATTCGCTTGACGCTGCTG”, the binding signal in assay [1] came to 6.32 z-score; in assay [2], 6.92 z-score; in assay [3] it was 8.7 z-score; in assay [4], 7.06 z-score; in assay [5], 2.75 z-score; in assay [6], 4.81 z-score. This sequence registered a binding signal in assay [7] of 5.3 z-score.
For the sequence “CCGATTAACATCAGGGAAATCCATGATGTTAATCGGGTCTTGATTCGCTTGACGCTGCTG”, the binding signal came out at 4.11 z-score in assay [1]; 5.43 z-score in assay [2]; 5.07 z-score in assay [3]; 3.28 z-score in assay [4]; 5.65 z-score in assay [5]; 5.63 z-score in assay [6]. The same sequence gave a binding signal in assay [7] of 3.96 z-score.
“CCGATTAACATCAAAAATCCCCATGATGTTAATCGGGTCTTGATTCGCTTGACGCTGCTG”: the binding signal turned out to be 9.63 z-score in assay [1]; 10.8 z-score in assay [2]; 11.4 z-score in assay [3]; 5.31 z-score in assay [4]; 9.64 z-score in assay [5]; 7.92 z-score in assay [6]. Further, the binding signal in assay [7] was found to be 7.94 z-score.
As for “CCGATTAACATCAAAATCCCCCCTGATGTTAATCGGGTCTTGATTCGCTTGACGCTGCTG”, the binding signal in assay [1] was found to be 10.4 z-score; in assay [2] it was 9.21 z-score; in assay [3], 10.9 z-score; in assay [4], 8.91 z-score; in assay [5] it was 9.53 z-score; in assay [6], 8.11 z-score. For the same sequence, the binding signal in assay [7] worked out at 7.61 z-score.
Regarding “CCGATTAACATCAGAGCCCCCCCTGATGTTAATCGGGTCTTGATTCGCTTGACGCTGCTG”, the binding signal in assay [1] came to 4.71 z-score; in assay [2], 3.96 z-score; in assay [3] it was 3.31 z-score; in assay [4], 3.1 z-score; in assay [5], 4.58 z-score; in assay [6], 4.2 z-score. Besides, the binding signal in assay [7] is 3.47 z-score.
In the case of “CCGATTAACATCAGGGGACCACCTGATGTTAATCGGGTCTTGATTCGCTTGACGCTGCTG”, the binding signal came to 4.71 z-score in assay [1]; 3.46 z-score in assay [2]; 2.99 z-score in assay [3]; 2.22 z-score in assay [4]; 6.1 z-score in assay [5]; 4.66 z-score in assay [6]. For the same sequence, the binding signal in assay [7] was 3.71 z-score.
Take “CCGATTAACATCAAAATCCCCCTTGATGTTAATCGGGTCTTGATTCGCTTGACGCTGCTG”: the binding signal worked out at 10.1 z-score in assay [1]; 10.7 z-score in assay [2]; 12.1 z-score in assay [3]; 6.3 z-score in assay [4]; 10.2 z-score in assay [5]; 8.68 z-score in assay [6]. The same sequence registered a binding signal in assay [7] of 8.9 z-score.
Consider “CCGATTAACATCAACATTACCCCTGATGTTAATCGGGTCTTGATTCGCTTGACGCTGCTG”, for which the binding signal in assay [1] stood at 2.39 z-score; in assay [2] it was 2.88 z-score; in assay [3], 3.43 z-score; in assay [4] it was 4.07 z-score; in assay [5], 1.42 z-score; in assay [6] it was 2.86 z-score. Further, the binding signal in assay [7] was 3.24 z-score.
On to “CCGATTAACATCAAGGGGGAAAATGATGTTAATCGGGTCTTGATTCGCTTGACGCTGCTG”, for which the binding signal was 6.85 z-score in assay [1]; 6.58 z-score in assay [2]; 10.6 z-score in assay [3]; 9.03 z-score in assay [4]; 4.2 z-score in assay [5]; 6.14 z-score in assay [6]. Further, the binding signal in assay [7] is 7.34 z-score.
As for “CCGATTAACATCAACATTTCCCCTGATGTTAATCGGGTCTTGATTCGCTTGACGCTGCTG”, the binding signal in assay [1] turned out to be 6.31 z-score; in assay [2], 8.45 z-score; in assay [3], 11.6 z-score; in assay [4], 8.45 z-score; in assay [5], 3.46 z-score; in assay [6], 5.86 z-score. The sequence further gave a binding signal in assay [7] of 6.35 z-score.
